# PubChem BioAssay (NCI)
# About 79,000 compounds went through this panel and 15% of them were active in at least one assay; those are over-represented in the sample as a whole. Values without a mark were called inactive. Calls of active or inactive are those of the source. Cut-off read from the data, not from the text of the source: active = growth inhibition above about 70%; inactive = the rest.
# Assay: NCI Yeast Anticancer Drug Screen. Data for the rad18 strain (AID 177)
# Details: S. cerevisiae rad18 mutant growth inhibition; at 100.0 µM; stronger effect = higher value
# In short: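 Steps: expose repair-mutant yeast to compound; measure growth; express as inhibition relative to vehicle control.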
row,Compound,growth inhibition
1,CCC/C(Cl)=N\OC(=O)Nc1cccc(C(F)(F)F)c1,2%
2,Clc1ccccc1C1OC1c1ccccc1Cl (stereo unspecified),2%
3,c1ccc2c(c1)c1ncccc1c1nccnc21,13%
4,COc1ccc(OC)c2cc3ccccc3cc12,50%
5,COc1cc(C2c3cc4c(cc3OC(NNc3ccccc3)C2C)OCO4)cc(OC)c1OC (stereo unspecified),84% (active)
6,CCCCCCCCCCCC1=C(O)C(=O)C=C(O)C1=O,92% (active)
7,CCCCCCCCCCC1CCC(=O)O1 (stereo unspecified),97% (active)
8,O=[N+]([O-])c1cc(CCl)ccc1CCl,97% (active)
9,CCCCCCCCCCNC(=O)OCC,99% (active)
10,COc1ccc2c(c1)C(=O)c1ccccc1C2,-6%
11,CCC(=O)OCCn1c2nc(=O)[nH]c(=O)c-2nc2cc(C)c(C)cc21,11%
12,Oc1c(Br)cc(Br)cc1C1CCCCC1,97% (active)
13,S=C(N/N=C(/c1ccccc1)c1ccccn1)N1CCCCCC1,19%
14,CNC(=O)OCc1c(COC(=O)NC)c(-c2ccc(-c3ccccc3)cc2)n(C)c1C,52%
15,COc1ccccc1/C=C1\Sc2scc(-c3cccc([N+](=O)[O-])c3)[n+]2C1=O,93% (active)
16,O=[N+]([O-])c1ccc2c(c1)C(N1CCN(CCO)CC1)Cc1ccc(F)cc1S2 (stereo unspecified),64%
17,Cc1ccc(CCC2=CCCc3c2ccc2ccccc32)cc1,2%
18,O=C(O)C1OC1(c1cccc(Cl)c1)c1ccccc1Cl (stereo unspecified),90% (active)
19,NC(=S)N/N=C\c1nccc2ccccc12,99% (active)
20,Clc1cccc(C(Nc2nncs2)Nc2nncs2)c1Cl,87% (active)
21,O=C(OCC=C1CCCC1)c1cc([N+](=O)[O-])cc([N+](=O)[O-])c1,98% (active)
22,O=C(Nc1ccccc1)C(=O)C(C(=O)c1ccccc1)C(c1ccccc1)c1ccccc1 (stereo unspecified),47%
23,N#CN1C2CCC1CC(=O)C2,-9%
24,COc1ccccc1C(=O)OCC1CCCN2CCCCC12 (stereo unspecified),97% (active)
25,CCNc1nnc(CSc2nc(-c3ccccc3)c(-c3ccccc3)[nH]2)s1,79% (active)
26,O=C1c2ccccc2-c2n[nH]c3cccc1c23,50%
